Common to all, as to assay type: functional
In assay [1] the test system is Plasmodium falciparum. Nature of the assay: GSK_TCMDC: Inhibition of Plasmodium falciparum 3D7 in whole red blood cells, using parasite LDH activity as an index of growth. Test compounds present at 2uM.
Assay [2] deals with Plasmodium falciparum. Nature of the assay: GSK_TCMDC: Inhibition of Plasmodium falciparum Dd2 in whole red blood cells, using parasite LDH activity as an index of growth. Test compounds present at 2uM.
A further assay concerns HepG2. Nature of the assay: GSK_TCMDC: Percent inhibition of human HepG2 cell line. Test compounds present at 10uM.

Turning to `CC(=O)Oc1c(C(=O)C2CCC(C(C)(C)C)CC2)c(OC(C)=O)c2ccccc2c1OC(C)=O` (configuration not stated), the Inhibition – broadly, the share of the control response that was lost under treatment – in the assay with Plasmodium falciparum [1] is reported as 96%; in the assay on Plasmodium falciparum [2], 96%; in the assay with HepG2, 9%.

Take `COc1cc(-c2cc3cc(Cl)c(Cl)cc3[nH]2)ccc1C(=O)NC1CCN(Cc2ccccc2)CC1.O=C(O)C(F)(F)F`: the Inhibition is 100% in the assay with Plasmodium falciparum [1], 100% in the assay with Plasmodium falciparum [2] and 12% with HepG2.

`CCN(CC)CCN(Cc1ccc(-c2ccc(C(F)(F)F)cc2)cc1)C(=O)Cn1c(CCc2cccc(F)c2F)nc(=O)c2cccnc21.O=C(O)C(O)C(O)C(=O)O`: the Inhibition in the assay on Plasmodium falciparum [1] is given as 100%; with Plasmodium falciparum [2] it was 89%; in the assay with HepG2 it was 75%.

With `O=C(O)C(F)(F)F.O=c1[nH]ccc2nc(N[C@@H]3CCCNC3)nc(Nc3ccc(S(=O)(=O)N4CCOCC4)cc3)c12`, the Inhibition in the assay on Plasmodium falciparum [1] was found to be 96%; with Plasmodium falciparum [2], 99%; in the assay on HepG2, 13%.

Regarding `Cc1nc(N)nc(N)c1CCCOc1ccc(Br)cc1`, the figures for the Inhibition in the assay on Plasmodium falciparum [1], in the assay on Plasmodium falciparum [2] and in the assay with HepG2 were 97%, 5% and 30%, respectively.

Turning to `CC(O)C1CCCCN1C(=O)c1cccc(-c2ccc(-c3nc4ccccc4[nH]3)s2)c1` (configuration not stated), the Inhibition in the assay on Plasmodium falciparum [1] came to 100%; in the assay with Plasmodium falciparum [2], 23%; in the assay with HepG2, 24%.

As for `Cc1c(CNCCCNc2cc(=O)c3ccccc3[nH]2)sc(C(F)F)c1Br.Cl`, the Inhibition is given as 98% in the assay with Plasmodium falciparum [1], 29% with Plasmodium falciparum [2] and 0% in the assay on HepG2.

In the case of `CC1(C)Cc2c(oc3ncn(CCn4cnc5oc6c(c5c4=N)CC(C)(C)SC6)c(=N)c23)CS1`, the Inhibition with Plasmodium falciparum [1] is on record as 98%; in the assay on Plasmodium falciparum [2], 93%; in the assay with HepG2 it was 0%.

As for `CCN(CC)Cc1cc(NC(=O)c2ccccc2O)ccc1Oc1ccc(Cl)cc1.Cl`, the Inhibition in the assay on Plasmodium falciparum [1] amounted to 98%; with Plasmodium falciparum [2], 88%; in the assay with HepG2, 32%.

Turning to `COc1cc(C(=O)N2CCOC(CCN3CCC[C@H]3C(=O)Nc3ccccc3)(c3ccc(Cl)c(Cl)c3)C2)cc(OC)c1OC` (some centres not stated), the Inhibition with Plasmodium falciparum [1] is 98%; in the assay on Plasmodium falciparum [2] it was 88%; with HepG2, 3%.

Turning to `Cc1cccc(Nc2nc3nonc3nc2Nc2cccc(Cl)c2Cl)c1C`, the values for the Inhibition with Plasmodium falciparum [1], in the assay on Plasmodium falciparum [2] and with HepG2 were 91%, 95% and 88%, respectively.

In the case of `Cc1cc(NCCC(=O)NCCc2ccccc2)nc(NCCc2ccc(F)cc2)n1.O=C(O)C(F)(F)F`, the Inhibition in the assay on Plasmodium falciparum [1] stood at 92%; in the assay with Plasmodium falciparum [2], 7%; with HepG2 it was 0%.

As to `CCn1c(-c2nonc2N)nc2c(-c3cccc(Cl)c3)ncc(OCCCNCc3cnc(C)nc3N)c21.O=C(O)C(F)(F)F`, the Inhibition in the assay on Plasmodium falciparum [1] was determined as 93%; with Plasmodium falciparum [2], 48%; in the assay with HepG2 it was 21%.

In the case of `CC(C)c1ccc(-c2noc(SCC(=O)N(C)c3ccc(F)cc3)n2)cc1`, the values for the Inhibition with Plasmodium falciparum [1], in the assay on Plasmodium falciparum [2] and with HepG2 were 84%, 77% and 7%, respectively.

Regarding `O=c1cc(NCCCNC2CCCc3c2cc(Cl)c(Cl)c3Cl)[nH]c2ccccc12` (configuration not stated), the Inhibition is 100% in the assay on Plasmodium falciparum [1], 64% in the assay with Plasmodium falciparum [2] and 6% with HepG2.

Turning to `CN1CCN(c2ccnc3ccc(NC(=O)Cc4cccc(Cl)c4Cl)cc23)CC1`, the figures for the Inhibition in the assay with Plasmodium falciparum [1], with Plasmodium falciparum [2] and in the assay on HepG2 were 100%, 64% and 8%, respectively.

Consider `FC(F)(F)c1ccc2[nH]c(-c3ccc(-c4cccc(CN5CCN(c6ccncc6)CC5)c4)cc3)nc2c1.O=C(O)C(F)(F)F`, for which the values for the Inhibition with Plasmodium falciparum [1], in the assay on Plasmodium falciparum [2] and with HepG2 were 100%, 99% and 82%, respectively.

On to `CC(C)(C)c1ccc(CN2CCCCC(NC(=O)c3cc(-c4ccccc4F)cs3)C2)cc1.O=C(O)C(F)(F)F` (configuration not stated), for which the figures for the Inhibition with Plasmodium falciparum [1], with Plasmodium falciparum [2] and in the assay with HepG2 were 100%, 99% and 6%, respectively.

As for `Cc1cccc2nc(-c3ccc(-c4cccc(NC(=O)Cc5c[nH]cn5)c4)cc3)[nH]c12`, the figures for the Inhibition in the assay on Plasmodium falciparum [1], in the assay on Plasmodium falciparum [2] and in the assay with HepG2 were 98%, 21% and 13%, respectively.

For `Cc1cc(O)nc(NC(=N)NOCc2ccccc2)n1`, the Inhibition in the assay with Plasmodium falciparum [1] was found to be 100%; in the assay with Plasmodium falciparum [2] it was 1%; in the assay with HepG2, 0%.

For `CCCCCCc1ncc(-c2cc3cc(O)c(-c4ccccc4)cc3oc2=O)s1`, the figures for the Inhibition with Plasmodium falciparum [1], in the assay with Plasmodium falciparum [2] and with HepG2 were 90%, 63% and 4%, respectively.

As for `CON=Cc1sc(CNCCCN=c2cc(O)c3ccccc3[nH]2)c(C)c1Br.Cl`, the figures for the Inhibition in the assay with Plasmodium falciparum [1], with Plasmodium falciparum [2] and with HepG2 were 96%, 63% and 0%, respectively.

`Cc1cc(Nc2ccccc2)nc(NCCOc2ccccc2)n1.Cl`: the values for the Inhibition in the assay with Plasmodium falciparum [1], with Plasmodium falciparum [2] and in the assay on HepG2 were 100%, 48% and 0%, respectively.

Turning to `CN(C)CCNCc1nc(-c2ccc3c(Nc4ccc(Cl)cc4F)ccnc3c2)cs1`, the values for the Inhibition in the assay with Plasmodium falciparum [1], with Plasmodium falciparum [2] and in the assay with HepG2 were 100%, 100% and 0%, respectively.

With `O=C(NCc1cccc(F)c1)Nc1cccc(-c2cccc(-c3nc4ccccc4[nH]3)c2)c1`, the Inhibition in the assay on Plasmodium falciparum [1] is recorded as 96%; in the assay on Plasmodium falciparum [2], 27%; in the assay on HepG2, 28%.

With `CC(Oc1ccc(C(=O)c2ccc(F)cc2)cc1)C(=O)N1CCc2ccccc21` (configuration not stated), the figures for the Inhibition in the assay with Plasmodium falciparum [1], in the assay on Plasmodium falciparum [2] and with HepG2 were 95%, 95% and 9%, respectively.

On to `CCOc1ccc2ccccc2c1C(=O)Nc1cc(C)nn1-c1nc(C)cc(=O)[nH]1`, for which the Inhibition is 93% with Plasmodium falciparum [1], 86% with Plasmodium falciparum [2] and 28% with HepG2.

Take `O=C(/C=C/c1ccc(Cl)c(Cl)c1)NCCCCCN1CCC(NC(=O)NC2CCCCC2)CC1`: the Inhibition in the assay with Plasmodium falciparum [1] is given as 96%; in the assay with Plasmodium falciparum [2] it was 44%; in the assay on HepG2, 22%.

Turning to `CCOC(=O)c1ccc(NC(=O)Nc2ccc(-c3ccc(-c4nc5cc(C(F)(F)F)ccc5[nH]4)cc3)cc2)cc1`, the values for the Inhibition in the assay with Plasmodium falciparum [1], in the assay on Plasmodium falciparum [2] and in the assay with HepG2 were 100%, 52% and 20%, respectively.

Regarding `O=C(Nc1ccc(C(F)(F)F)cc1)c1ccc(S(=O)(=O)NC2CCN(CC3CCCCC3)CC2)cc1.O=C(O)C(F)(F)F`, the Inhibition in the assay on Plasmodium falciparum [1] was determined as 100%; in the assay with Plasmodium falciparum [2], 20%; in the assay on HepG2, 30%.

As for `O=C(O)C(F)(F)F.Oc1ccc(CCNc2nc(NCCCOc3cc(CN4CCCCC4)ccc3F)nc(N3CCNCC3)n2)cc1`, the Inhibition in the assay on Plasmodium falciparum [1] is on record as 100%; in the assay with Plasmodium falciparum [2], 0%; in the assay with HepG2, 30%.

For the compound `CCOc1cccc(C(=O)Nc2cccc(CN3CCCN(Cc4cccc(O)c4)CC3)c2)c1.O=C(O)C(F)(F)F`, the Inhibition in the assay with Plasmodium falciparum [1] worked out at 85%; in the assay on Plasmodium falciparum [2] it was 18%; in the assay with HepG2 it was 17%.

As for `COc1ccc(-c2ccc(NC(=O)c3ccccc3)cc2)cc1CN1CCCN(C)CC1.O=C(O)C(F)(F)F`, the Inhibition is listed as 92% in the assay on Plasmodium falciparum [1], 17% in the assay with Plasmodium falciparum [2] and 24% in the assay with HepG2.

Turning to `O=C(N[C@H]1CCN(CCc2ccc(O[C@H]3CCNC3)c(F)c2)C1)c1ccc(Cl)c(Cl)c1.O=C(O)C(F)(F)F`, the Inhibition with Plasmodium falciparum [1] worked out at 95%; with Plasmodium falciparum [2], 23%; in the assay on HepG2, 39%.

`COc1ccc(C2CCN(CCCCNC(=O)c3ccc(NC(=O)c4ccc(Cl)cc4)cc3)CC2)c(OC)c1.Cl`: the Inhibition with Plasmodium falciparum [1] turned out to be 100%; in the assay on Plasmodium falciparum [2] it was 95%; in the assay with HepG2, 32%.

Take `CC(=O)N[C@H](C(=O)Nc1ccc(-c2ccc(-c3nc4cc(C(F)(F)F)ccc4[nH]3)s2)cc1)C(C)C`: the Inhibition with Plasmodium falciparum [1] is reported as 88%; with Plasmodium falciparum [2], 61%; in the assay with HepG2, 42%.

For `CC(=O)O.CCc1cc2c(cc1CC)CC(NC[C@@H](O)c1ccc(O)c3[nH]c(=O)ccc13)C2`, the Inhibition in the assay with Plasmodium falciparum [1] turned out to be 100%; in the assay on Plasmodium falciparum [2], 9%; in the assay with HepG2 it was 0%.

Turning to `NC(=O)c1cccc(CNCc2ccc(-c3cccc(-c4nc5ccccc5[nH]4)c3)cc2)c1.O=C(O)C(F)(F)F`, the results for the Inhibition in the assay on Plasmodium falciparum [1], with Plasmodium falciparum [2] and in the assay with HepG2 were 100%, 94% and 29%, respectively.

For the compound `CCC(CC)(Cc1ccccc1)NC(=O)[C@H](CC(C)C)Nc1ccc(C#N)c2ccccc12.O=C(O)C(F)(F)F`, the Inhibition in the assay with Plasmodium falciparum [1] is recorded as 90%; in the assay with Plasmodium falciparum [2] it was 73%; in the assay on HepG2 it was 57%.

With `O=C(Nc1ccc2nc3n(c(=O)c2c1)CCCCC3)C(=O)N1CCC(Cc2ccccc2)CC1`, the Inhibition with Plasmodium falciparum [1] turned out to be 91%; with Plasmodium falciparum [2], 70%; in the assay on HepG2, 12%.

As for `CCN(CC)C(=O)C(=O)c1c[nH]c2ccc(Cl)cc12`, the figures for the Inhibition with Plasmodium falciparum [1], in the assay on Plasmodium falciparum [2] and in the assay on HepG2 were 96%, 96% and 1%, respectively.

In the case of `CN1CCCC(CN2CCN(Cc3ccc(-c4ccc(-c5nc6ccccc6[nH]5)s4)cc3)CC2)C1.O=C(O)C(F)(F)F` (configuration not stated), the values for the Inhibition in the assay with Plasmodium falciparum [1], with Plasmodium falciparum [2] and in the assay with HepG2 were 100%, 100% and 57%, respectively.

Consider `O=C(Nc1cccc(C(F)(F)F)c1)c1ccc(S(=O)(=O)NCC2CCCN2CC2CCCCC2)cc1.O=C(O)C(F)(F)F` (configuration not stated), for which the Inhibition stood at 98% with Plasmodium falciparum [1], 3% with Plasmodium falciparum [2] and 14% with HepG2.

With `O=C(Nc1cccc(CN2CCN(C(=O)c3ccccc3)CC2)c1)c1cccs1.O=C(O)C(F)(F)F`, the Inhibition with Plasmodium falciparum [1] is listed as 95%; with Plasmodium falciparum [2], 97%; in the assay on HepG2, 15%.

For `CC(C)C[C@H](NC(=O)c1cc2ccccc2s1)C(=O)N[C@H]1CCN(Cc2ccc(I)c(OCCN3CCCC3)c2)C1.O=C(O)C(F)(F)F`, the Inhibition with Plasmodium falciparum [1] turned out to be 92%; with Plasmodium falciparum [2], 88%; in the assay with HepG2, 3%.

For the compound `COc1cc2nc(N3CCC(CNC(=O)c4ccc(-c5ccc(-c6noc(C)n6)cc5)cc4)CC3)nc(N)c2cc1OC`, the results for the Inhibition in the assay on Plasmodium falciparum [1], in the assay with Plasmodium falciparum [2] and in the assay on HepG2 were 98%, 100% and 96%, respectively.

On to `FC(F)(F)Oc1ccc(-c2cnc3ccc(NCc4ccncc4)nn23)cc1`, for which the values for the Inhibition in the assay with Plasmodium falciparum [1], in the assay with Plasmodium falciparum [2] and in the assay on HepG2 were 97%, 54% and 19%, respectively.

As for `COc1ccc(Nc2nccc(NCCNC(=O)Nc3ccccc3F)n2)cc1`, the Inhibition in the assay on Plasmodium falciparum [1] stood at 85%; with Plasmodium falciparum [2], 4%; with HepG2 it was 4%.

Turning to `COc1ccc(Nc2ncc3c(-c4cccc(NC(=O)Cc5ccc(F)cc5)c4)c[nH]c3n2)cc1OC`, the Inhibition in the assay with Plasmodium falciparum [1] came to 100%; in the assay on Plasmodium falciparum [2], 90%; in the assay on HepG2, 21%.

(Values after ChEMBL document CHEMBL1157539, “Thousands of chemical starting points for antimalarial lead identification” (Nature, 2010).)
